Reference: the supplement of paper PMC11732987, “Enantioselective OTUD7B fragment discovery through chemoproteomics screening and high-throughput optimisation” (Communications Chemistry, 2025)

What was measured:
Experiment in all cases: log2 ratio of Biotin-Ahx-Ub-VS probe labelling (fragment/DMSO); higher = less target engagement (more negative = stronger competition), active = hit call of the paper (q ≤ 0.05, log2 ratio ≤ -1)
Conditions in all cases: compound concentration: 200 uM; treatment time: 3 h
[1] = molecular target: T1, USP42 (UniProt Q9H9J4)
T1 sequence (whole entry): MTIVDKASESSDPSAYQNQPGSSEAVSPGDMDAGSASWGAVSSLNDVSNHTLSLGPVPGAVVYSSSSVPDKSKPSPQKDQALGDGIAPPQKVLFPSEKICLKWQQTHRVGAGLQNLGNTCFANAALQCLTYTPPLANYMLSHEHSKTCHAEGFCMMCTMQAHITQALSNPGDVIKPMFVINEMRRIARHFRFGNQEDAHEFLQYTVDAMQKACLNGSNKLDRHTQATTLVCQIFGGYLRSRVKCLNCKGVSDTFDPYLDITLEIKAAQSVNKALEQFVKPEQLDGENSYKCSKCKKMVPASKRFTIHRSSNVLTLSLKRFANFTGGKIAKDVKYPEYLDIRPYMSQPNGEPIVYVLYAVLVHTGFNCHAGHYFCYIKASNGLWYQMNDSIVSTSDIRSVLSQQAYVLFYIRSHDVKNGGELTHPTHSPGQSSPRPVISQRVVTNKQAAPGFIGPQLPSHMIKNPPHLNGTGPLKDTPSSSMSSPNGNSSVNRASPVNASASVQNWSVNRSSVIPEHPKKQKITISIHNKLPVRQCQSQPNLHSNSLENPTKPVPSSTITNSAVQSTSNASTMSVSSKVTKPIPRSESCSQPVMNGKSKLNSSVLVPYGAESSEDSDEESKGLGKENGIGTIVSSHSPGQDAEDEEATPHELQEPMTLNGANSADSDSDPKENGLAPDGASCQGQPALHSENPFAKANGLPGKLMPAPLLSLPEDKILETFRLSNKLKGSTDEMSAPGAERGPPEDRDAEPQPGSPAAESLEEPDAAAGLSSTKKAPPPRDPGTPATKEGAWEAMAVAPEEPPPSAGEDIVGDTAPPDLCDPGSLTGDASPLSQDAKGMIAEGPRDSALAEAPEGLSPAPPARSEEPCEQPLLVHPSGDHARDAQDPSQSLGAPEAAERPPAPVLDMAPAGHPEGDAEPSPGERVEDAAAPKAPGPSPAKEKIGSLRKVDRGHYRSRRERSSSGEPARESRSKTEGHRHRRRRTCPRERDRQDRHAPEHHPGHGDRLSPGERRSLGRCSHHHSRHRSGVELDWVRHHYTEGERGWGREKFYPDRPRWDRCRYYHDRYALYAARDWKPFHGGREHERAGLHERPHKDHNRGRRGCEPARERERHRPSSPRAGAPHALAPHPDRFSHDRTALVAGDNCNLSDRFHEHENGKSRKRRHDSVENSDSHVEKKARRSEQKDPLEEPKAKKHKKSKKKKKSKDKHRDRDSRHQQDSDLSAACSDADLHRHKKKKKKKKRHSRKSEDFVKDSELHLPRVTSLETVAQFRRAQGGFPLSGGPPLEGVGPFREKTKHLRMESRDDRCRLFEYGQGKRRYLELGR
In short: (§1)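 HEK293T lysate (495 µg per sample, in Tris/CHAPS/IGEPAL buffer with protease inhibitors) was exposed in triplicate for 3 h to fragment at 200 µM or to vehicle, then to Biotin-Ahx-Ub-VS at 0.5 µM final for 1 h. Labelled DUBs were enriched on NeutrAvidin, digested with LysC and trypsin, and analysed by diaPASEF LC-MS/MS. Spectronaut label-free quantities were normalised to the global median, and values are average log2 ratios of fragment over vehicle from an unpaired t-test. Only proteins with ≥2 unique peptides were used.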

[2] = molecular target: USP46 (UniProt P62068)
USP46, sequence (P62068 whole entry): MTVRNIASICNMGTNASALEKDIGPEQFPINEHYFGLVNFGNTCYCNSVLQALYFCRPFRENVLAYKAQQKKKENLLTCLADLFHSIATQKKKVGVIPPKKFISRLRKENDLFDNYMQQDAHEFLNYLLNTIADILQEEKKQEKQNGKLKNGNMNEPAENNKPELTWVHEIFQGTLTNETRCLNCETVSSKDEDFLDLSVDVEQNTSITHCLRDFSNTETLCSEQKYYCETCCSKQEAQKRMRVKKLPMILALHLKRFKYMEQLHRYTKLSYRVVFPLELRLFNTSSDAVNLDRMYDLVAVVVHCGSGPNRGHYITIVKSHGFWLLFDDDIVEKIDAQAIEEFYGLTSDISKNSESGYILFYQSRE
In short: as §1

[3] = molecular target: T2, USP47 (UniProt Q96K76)
T2 sequence (whole entry): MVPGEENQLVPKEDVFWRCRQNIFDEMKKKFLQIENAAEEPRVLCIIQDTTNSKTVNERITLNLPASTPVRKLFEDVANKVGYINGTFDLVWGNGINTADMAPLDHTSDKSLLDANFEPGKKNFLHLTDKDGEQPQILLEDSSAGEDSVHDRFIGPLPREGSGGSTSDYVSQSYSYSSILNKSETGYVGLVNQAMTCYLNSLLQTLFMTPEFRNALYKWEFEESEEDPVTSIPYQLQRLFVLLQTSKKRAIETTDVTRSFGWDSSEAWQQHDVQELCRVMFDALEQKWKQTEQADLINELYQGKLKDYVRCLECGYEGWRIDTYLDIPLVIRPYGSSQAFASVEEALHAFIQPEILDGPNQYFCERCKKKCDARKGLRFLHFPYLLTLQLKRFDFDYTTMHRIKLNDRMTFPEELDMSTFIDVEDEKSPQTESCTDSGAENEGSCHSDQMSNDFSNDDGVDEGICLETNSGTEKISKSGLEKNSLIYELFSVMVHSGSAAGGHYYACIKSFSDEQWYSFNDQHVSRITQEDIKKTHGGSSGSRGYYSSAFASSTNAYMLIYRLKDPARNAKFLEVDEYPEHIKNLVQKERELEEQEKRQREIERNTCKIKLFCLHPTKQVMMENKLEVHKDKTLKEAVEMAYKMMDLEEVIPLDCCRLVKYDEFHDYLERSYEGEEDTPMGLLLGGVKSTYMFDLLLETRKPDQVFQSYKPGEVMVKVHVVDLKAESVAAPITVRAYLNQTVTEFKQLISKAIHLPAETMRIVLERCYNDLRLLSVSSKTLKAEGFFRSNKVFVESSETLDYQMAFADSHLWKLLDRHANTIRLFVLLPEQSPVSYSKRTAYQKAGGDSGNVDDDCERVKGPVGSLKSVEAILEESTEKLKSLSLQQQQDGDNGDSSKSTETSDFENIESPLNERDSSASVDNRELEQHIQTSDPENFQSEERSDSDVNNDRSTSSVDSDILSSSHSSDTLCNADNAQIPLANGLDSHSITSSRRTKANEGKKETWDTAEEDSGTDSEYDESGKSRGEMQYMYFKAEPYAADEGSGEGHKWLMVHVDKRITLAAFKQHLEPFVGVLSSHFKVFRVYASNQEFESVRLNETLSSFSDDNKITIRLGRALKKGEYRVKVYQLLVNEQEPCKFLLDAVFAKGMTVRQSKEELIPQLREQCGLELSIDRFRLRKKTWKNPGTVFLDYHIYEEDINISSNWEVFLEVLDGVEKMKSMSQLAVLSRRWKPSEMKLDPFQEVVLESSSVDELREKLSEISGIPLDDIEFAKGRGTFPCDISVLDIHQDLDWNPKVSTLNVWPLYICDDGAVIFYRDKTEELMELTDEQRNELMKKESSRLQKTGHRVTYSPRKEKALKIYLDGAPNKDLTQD
In short: as §1

[4] = molecular target: T3, USP48 (UniProt Q86UV5)
T3 sequence (whole entry): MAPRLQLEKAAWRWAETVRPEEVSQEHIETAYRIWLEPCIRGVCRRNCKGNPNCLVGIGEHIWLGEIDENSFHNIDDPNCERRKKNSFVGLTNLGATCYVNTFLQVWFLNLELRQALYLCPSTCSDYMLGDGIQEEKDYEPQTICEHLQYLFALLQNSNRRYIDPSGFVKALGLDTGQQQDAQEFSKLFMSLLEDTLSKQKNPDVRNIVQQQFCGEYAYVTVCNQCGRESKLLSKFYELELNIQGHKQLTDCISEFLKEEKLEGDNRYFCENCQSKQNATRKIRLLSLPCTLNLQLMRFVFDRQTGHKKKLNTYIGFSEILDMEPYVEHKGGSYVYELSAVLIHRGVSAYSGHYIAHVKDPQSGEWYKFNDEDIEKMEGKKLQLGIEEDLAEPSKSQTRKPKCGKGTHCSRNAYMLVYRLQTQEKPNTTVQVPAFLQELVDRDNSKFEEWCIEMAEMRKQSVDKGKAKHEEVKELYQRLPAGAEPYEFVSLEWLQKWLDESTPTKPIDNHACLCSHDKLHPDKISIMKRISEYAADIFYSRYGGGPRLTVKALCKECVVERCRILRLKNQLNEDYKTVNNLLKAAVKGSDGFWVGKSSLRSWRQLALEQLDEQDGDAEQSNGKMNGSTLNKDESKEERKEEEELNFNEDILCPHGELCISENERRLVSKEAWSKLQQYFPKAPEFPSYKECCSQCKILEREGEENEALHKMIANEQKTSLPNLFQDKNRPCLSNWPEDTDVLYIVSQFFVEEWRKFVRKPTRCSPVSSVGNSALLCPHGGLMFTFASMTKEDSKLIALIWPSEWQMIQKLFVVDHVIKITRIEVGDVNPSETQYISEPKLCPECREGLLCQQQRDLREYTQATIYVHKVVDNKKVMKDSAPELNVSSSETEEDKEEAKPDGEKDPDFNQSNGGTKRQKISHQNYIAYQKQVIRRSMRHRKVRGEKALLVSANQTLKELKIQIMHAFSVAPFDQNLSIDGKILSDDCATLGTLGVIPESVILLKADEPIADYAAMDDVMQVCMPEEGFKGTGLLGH
In short: as §1

[5] = molecular target: T4, USP5 (UniProt P45974)
T4 sequence (whole entry): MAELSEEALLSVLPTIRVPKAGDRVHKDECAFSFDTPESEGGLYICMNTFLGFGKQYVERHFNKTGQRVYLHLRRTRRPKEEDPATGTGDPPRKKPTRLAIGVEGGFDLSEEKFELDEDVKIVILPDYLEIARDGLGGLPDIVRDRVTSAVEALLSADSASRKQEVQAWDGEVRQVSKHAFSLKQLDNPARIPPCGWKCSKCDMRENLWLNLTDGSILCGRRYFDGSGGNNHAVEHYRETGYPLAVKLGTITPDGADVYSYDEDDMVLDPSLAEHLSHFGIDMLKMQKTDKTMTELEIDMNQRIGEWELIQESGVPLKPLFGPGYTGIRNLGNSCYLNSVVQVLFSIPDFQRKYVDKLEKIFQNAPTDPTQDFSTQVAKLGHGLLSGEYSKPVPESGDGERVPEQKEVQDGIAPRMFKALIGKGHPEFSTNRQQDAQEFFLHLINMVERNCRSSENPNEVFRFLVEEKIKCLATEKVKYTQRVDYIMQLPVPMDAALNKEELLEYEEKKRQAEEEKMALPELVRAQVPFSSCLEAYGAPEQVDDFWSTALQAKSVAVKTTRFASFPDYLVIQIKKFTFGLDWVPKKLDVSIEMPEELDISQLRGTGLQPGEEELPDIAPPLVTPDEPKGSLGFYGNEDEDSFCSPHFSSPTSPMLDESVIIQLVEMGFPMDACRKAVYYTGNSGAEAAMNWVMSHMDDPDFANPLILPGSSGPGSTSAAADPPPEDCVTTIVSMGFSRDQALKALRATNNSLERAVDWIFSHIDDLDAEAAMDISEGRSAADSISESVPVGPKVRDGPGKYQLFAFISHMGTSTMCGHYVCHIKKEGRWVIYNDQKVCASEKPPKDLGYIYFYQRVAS
In short: as §1

[6] = molecular target: USP54 (UniProt Q70EL1)
USP54, sequence (Q70EL1 whole entry): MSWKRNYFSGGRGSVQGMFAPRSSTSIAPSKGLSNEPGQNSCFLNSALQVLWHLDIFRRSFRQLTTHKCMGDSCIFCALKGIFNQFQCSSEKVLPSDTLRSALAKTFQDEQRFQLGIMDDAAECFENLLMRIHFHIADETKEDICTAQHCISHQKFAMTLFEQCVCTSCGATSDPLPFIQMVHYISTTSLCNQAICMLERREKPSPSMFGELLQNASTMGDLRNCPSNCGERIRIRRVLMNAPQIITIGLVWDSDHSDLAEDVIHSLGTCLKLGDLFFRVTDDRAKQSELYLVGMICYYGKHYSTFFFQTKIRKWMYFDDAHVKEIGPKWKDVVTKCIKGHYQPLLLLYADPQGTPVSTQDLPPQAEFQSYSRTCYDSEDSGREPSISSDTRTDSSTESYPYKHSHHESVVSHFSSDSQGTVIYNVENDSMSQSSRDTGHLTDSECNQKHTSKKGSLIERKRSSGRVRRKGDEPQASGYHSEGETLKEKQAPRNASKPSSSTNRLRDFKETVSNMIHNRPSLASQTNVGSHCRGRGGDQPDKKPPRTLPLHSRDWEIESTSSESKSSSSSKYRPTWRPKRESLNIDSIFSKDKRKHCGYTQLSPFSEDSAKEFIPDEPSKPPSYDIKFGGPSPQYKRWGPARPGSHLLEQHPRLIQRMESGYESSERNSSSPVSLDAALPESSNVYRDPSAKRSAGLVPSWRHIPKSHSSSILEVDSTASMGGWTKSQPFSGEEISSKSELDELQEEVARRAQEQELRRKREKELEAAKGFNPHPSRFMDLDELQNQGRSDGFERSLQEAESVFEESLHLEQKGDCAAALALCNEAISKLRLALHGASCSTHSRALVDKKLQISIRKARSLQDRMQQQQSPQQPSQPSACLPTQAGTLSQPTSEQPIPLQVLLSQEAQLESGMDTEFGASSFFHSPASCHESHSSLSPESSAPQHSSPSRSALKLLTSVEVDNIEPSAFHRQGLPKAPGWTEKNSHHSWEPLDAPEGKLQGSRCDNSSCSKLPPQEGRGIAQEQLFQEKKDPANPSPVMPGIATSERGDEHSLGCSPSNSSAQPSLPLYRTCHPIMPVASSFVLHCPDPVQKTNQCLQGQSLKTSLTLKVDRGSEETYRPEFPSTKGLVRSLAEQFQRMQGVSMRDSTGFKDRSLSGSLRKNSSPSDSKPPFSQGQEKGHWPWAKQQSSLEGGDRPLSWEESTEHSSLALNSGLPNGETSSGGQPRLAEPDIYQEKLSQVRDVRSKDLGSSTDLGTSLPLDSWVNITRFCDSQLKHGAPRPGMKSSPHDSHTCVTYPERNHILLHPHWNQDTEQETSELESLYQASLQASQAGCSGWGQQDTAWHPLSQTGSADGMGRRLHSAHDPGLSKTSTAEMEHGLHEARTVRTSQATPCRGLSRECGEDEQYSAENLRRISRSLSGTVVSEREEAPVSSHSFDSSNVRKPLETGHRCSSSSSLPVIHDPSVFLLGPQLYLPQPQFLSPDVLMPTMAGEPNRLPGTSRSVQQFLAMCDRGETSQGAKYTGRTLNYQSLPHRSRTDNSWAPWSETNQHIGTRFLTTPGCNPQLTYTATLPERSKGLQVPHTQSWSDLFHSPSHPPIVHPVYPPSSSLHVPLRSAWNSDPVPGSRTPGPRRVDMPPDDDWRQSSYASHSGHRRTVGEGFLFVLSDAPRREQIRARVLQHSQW
In short: as §1

[7] = molecular target: USP7 (UniProt Q93009)
USP7, sequence (Q93009 whole entry, looked up): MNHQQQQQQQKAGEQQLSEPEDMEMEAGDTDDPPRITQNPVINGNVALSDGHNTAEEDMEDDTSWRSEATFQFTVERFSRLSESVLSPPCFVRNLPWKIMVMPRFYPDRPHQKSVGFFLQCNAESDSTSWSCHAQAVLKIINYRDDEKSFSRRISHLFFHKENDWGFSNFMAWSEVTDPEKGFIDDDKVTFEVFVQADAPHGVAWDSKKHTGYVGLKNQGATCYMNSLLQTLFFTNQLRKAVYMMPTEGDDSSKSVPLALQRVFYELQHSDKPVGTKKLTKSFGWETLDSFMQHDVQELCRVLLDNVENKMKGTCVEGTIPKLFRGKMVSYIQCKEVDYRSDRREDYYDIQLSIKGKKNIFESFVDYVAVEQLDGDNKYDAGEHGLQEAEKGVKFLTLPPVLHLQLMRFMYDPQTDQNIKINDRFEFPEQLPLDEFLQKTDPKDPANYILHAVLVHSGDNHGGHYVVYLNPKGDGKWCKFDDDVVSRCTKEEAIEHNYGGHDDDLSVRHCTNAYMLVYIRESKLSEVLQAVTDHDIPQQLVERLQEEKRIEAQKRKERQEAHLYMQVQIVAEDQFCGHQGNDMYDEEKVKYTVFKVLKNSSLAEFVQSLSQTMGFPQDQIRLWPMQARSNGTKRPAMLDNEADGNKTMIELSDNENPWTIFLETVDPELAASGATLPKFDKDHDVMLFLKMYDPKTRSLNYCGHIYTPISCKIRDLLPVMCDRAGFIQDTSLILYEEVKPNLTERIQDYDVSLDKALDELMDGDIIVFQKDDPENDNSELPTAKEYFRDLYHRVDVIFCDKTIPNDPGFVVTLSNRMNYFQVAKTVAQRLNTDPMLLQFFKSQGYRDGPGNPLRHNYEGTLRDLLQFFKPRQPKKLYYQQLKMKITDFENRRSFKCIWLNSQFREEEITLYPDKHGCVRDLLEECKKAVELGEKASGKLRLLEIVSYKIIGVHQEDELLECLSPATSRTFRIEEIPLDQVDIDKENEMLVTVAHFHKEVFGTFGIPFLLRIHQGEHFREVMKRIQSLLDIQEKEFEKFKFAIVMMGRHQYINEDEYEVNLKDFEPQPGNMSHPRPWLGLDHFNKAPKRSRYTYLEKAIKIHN
In short: as §1

[8] = molecular target: T5, USP8 (UniProt P40818)
T5 sequence (whole entry): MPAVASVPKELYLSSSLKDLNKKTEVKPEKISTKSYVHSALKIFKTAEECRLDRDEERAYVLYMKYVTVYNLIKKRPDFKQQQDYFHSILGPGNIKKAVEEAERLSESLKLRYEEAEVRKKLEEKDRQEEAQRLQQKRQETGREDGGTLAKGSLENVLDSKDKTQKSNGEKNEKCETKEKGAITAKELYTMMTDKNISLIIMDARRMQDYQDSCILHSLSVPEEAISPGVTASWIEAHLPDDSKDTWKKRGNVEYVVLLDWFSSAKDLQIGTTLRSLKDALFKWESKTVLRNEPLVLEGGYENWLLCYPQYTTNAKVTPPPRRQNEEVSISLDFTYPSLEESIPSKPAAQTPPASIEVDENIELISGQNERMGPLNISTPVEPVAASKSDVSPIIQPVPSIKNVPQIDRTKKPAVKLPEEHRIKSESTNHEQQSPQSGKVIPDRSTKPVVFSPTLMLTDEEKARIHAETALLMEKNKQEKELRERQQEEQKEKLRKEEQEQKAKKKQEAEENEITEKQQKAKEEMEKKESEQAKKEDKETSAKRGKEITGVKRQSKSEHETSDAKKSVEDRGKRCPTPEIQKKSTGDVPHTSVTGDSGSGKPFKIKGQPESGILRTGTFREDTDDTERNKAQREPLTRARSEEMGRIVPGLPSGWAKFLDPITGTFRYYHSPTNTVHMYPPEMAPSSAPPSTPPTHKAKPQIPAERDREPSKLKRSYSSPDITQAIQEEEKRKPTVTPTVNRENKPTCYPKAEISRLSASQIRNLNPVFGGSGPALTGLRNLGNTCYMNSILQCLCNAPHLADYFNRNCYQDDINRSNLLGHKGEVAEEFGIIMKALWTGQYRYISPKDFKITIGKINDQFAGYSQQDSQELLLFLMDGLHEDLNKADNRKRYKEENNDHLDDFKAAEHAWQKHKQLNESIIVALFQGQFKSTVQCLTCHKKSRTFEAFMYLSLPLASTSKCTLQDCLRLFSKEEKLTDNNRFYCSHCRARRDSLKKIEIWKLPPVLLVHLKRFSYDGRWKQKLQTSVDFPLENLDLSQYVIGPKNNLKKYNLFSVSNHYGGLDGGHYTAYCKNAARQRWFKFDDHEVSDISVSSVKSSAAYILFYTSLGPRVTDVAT
In short: as §1

[9] = molecular target: USP9X (UniProt Q93008)
In short: as §1

[10] = molecular target: UniProt O00487
UniProt O00487, sequence (O00487 whole entry): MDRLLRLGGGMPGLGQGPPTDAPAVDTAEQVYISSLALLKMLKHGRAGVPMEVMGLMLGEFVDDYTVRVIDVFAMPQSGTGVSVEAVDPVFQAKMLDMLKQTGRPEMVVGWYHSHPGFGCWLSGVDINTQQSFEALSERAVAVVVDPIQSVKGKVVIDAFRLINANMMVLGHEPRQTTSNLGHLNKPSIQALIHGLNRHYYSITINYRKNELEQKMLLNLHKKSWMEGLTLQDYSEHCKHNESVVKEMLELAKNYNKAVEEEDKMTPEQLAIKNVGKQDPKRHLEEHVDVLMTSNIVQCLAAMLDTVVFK
In short: as §1

Measured: log2 ratio of Biotin-Ahx-Ub-VS probe labelling

Cc1cccc(C)c1NC(=O)CCl
inactive: [1] -0.0226 | [2] -0.0272 | [3] 0.139 | [4] -0.538 | [5] -0.194 | [6] 0.412 | [7] -0.264 | [8] -0.461 | [9] -0.187 | [10] -0.00227
